# Experimental data: the supplement of paper PMC7156485
# ± gives the standard deviation of the averaged measurements.
# System: TDF
# Assay: cell number relative to DMSO (% of DMSO); higher = more cells (less growth inhibition / toxicity)
# Settings: concentration: 10 µM; 24 h
# Method in brief: (§1)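 Cell number or H1.0 nuclear intensity appears as percent of the plate control, based on the median of replicates. Measurements came from HCC1569 and TDF cells exposed in triplicate to compounds at 10 µM for 24 h at 37 °C, then imaged in six fields per well at ×10. Positional effects were smoothed out of HCC1569 values.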
# 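For H1.0 immunofluorescence intensity relative to DMSO in this document: TDF is a line of transformed human dermal fibroblasts of mesenchymal origin.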
# 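For cell number relative to DMSO in this document: TDF denotes transformed human dermal fibroblasts of mesenchymal origin.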
row,Structure (SMILES),cell number
1,c1ccc2c(c1)[nH]c1cnccc12 [Norharmane],106
2,Nc1ncnc2c1ccn2C1OC(CO)C(O)C1O (stereo not given) [Tubericidin],32.3
3,COc1cc2c(cc1OC)C(C)NCC2 (stereo not given) [Salsolodine],97.2
4,COc1ccc(Cc2nccc3cc(OC)c(OC)cc23)cc1OC.Cl [Papaverine hydrochloride],77.7 ± 7.8
5,CC(C)(C)c1o[nH]c(=O)c1CC(N)C(=O)O (stereo not given),104
6,COC1C(O)C(C)OC(OC2C(Oc3cccc4c(O)c5c(=O)oc6ccc(C)c7c(=O)oc(c34)c5c67)OC(C)C(O)C2O)C1O (stereo not given) [Chartreusin],99.3

# System: TDF
# Assay: H1.0 immunofluorescence intensity relative to DMSO (% of DMSO); higher = stronger H1.0 induction, active = 120 or more
# Settings: concentration: 10 µM; 24 h
# Method in brief: as §1
row,Structure (SMILES),H1.0 immunofluorescence intensity
1,CC1CC(C)C(=O)C(C(O)CC2CC(=O)NC(=O)C2)C1 (stereo not given) [Cycloheximide],110 (inactive)
2,COc1cc(C2c3cc4c(cc3C(O)C3COC(=O)C23)OCO4)cc(OC)c1O (stereo not given) [4'-Demethylpipodophyllotoxin],157 (active)
3,COc1ccc2c(c[n+](C)c3c4cc5c(cc4ccc23)OCO5)c1OC.[Cl-] [Chelerythrine Chloride],94 (inactive)
4,Cc1sc2ccccc2c1CC1=NCCN1.O=C(O)C(=O)O [Benazoline oxalate],92 (inactive)
5,NCC(CC(=O)O)c1ccc(Cl)cc1 (racemic),94.3 (inactive)
6,CC(C)(C)NCC(O)c1ccccc1Cl.Cl (stereo not given) [Tulobuterol hydrochloride],89.1 (inactive)
7,CCCCc1ccc(C(=O)O)nc1 [Fusaric acid],90.2 (inactive)
8,Cl.Cl.Oc1ccc2c3c1OC1c4[nH]c5c(c4CC4(O)C(C2)N(CC2CC2)CCC314)CC1(O)C2Cc3ccc(O)c4c3C1(CCN2CC1CC1)C5O4 (stereo not given) [nor-Binaltorphimine dihydrochloride],94.9 (inactive)
9,CC=C1CN2CCC34C(=C(CC=O)C1CC23)Nc1ccccc14 (stereo not given) [Norfluorocurarine],97.8 (inactive)
10,CCNC(=O)C[C@@H]1N=C(c2ccc(Cl)cc2)c2cc(OC)ccc2-n2c(C)nnc21,141 (active)
11,COC(=O)c1cc2c(cn1)[nH]c1ccccc12 [Methyl beta-carboline-3-carboxylate],90.1 (inactive)
12,COC1C=C2CCN(C)C2C2c3cc4c(cc3C(=O)OC12)OCO4.O=[N+]([O-])O (stereo not given) [Ungerine nitrate],96.5 (inactive)
13,CCCCC(C#N)(Cn1cncn1)c1ccc(Cl)cc1 (stereo not given) [Myclobutanil],102 (inactive)
14,"CC(C)CC1C(=O)N2CCCC2C2(O)OC(NC(=O)C3C=C4c5cccc6[nH]c(Br)c(c56)CC4N(C)C3)(C(C)C)C(=O)N12.CS(=O)(=O)O (single isomer, unassigned; (+)) [(+)-Bromocriptine methanesulfonate]",96.3 (inactive)
15,Fc1cc(F)c2c(c1)C1C=CCC1C(c1cccnc1)N2 (stereo not given),126 (active)
16,CC12CCC3C(CCC4=C(O)C(=O)CCC43C)C1CCC2=O (stereo not given) [Formestane],98.3 (inactive)
17,Cl.NCC#Cc1ccccc1 [3-Phenylpropargylamine hydrochloride],80.3 (inactive)
18,CC1=C(O)C(=O)C=C2C1=CC=C1C2(C)CCC2(C)C3CC(C)(C(=O)O)CCC3(C)CCC12C (stereo not given) [Celastrol],120 (inactive)
19,COc1cc(C2c3cc4c(cc3C(O)C3COC(=O)C23)OCO4)cc(OC)c1OC (stereo not given) [Podophyllotoxin],152 (active)
20,CC(C)CC1C(=O)N2CCCC2C2(O)OC(NC(=O)C3C=C4c5cccc6[nH]c(Br)c(c56)CC4N(C)C3)(C(C)C)C(=O)N12.CS(=O)(=O)O (stereo not given) [Bromocriptine mesylate],94.1 (inactive)

row,Structure (SMILES),H1.0 immunofluorescence intensity
1,C=CC12CN(C)C3C4COC(CC41)C1(C(=O)Nc4ccccc41)C32.Cl (stereo not given),101 (inactive)
2,CN1C2CCCC1CC(=O)C2.Cl,108 (inactive)
3,Cl.c1ccc(C2CC2)c(OCC2=NCCN2)c1 [Cirazoline hydrochloride],90.7 (inactive)
4,Cl.O=C1CCC2(O)C3Cc4ccc(O)c5c4C2(CCN3CC2CC2)C1O5 (stereo not given) [Naltrexone.HCl],90.5 (inactive)
5,Cl.O=C1CCC2(O)C3Cc4ccc(O)c5c4C2(CCN3CC2CC2)C1O5 (stereo not given) [Naltrexone hydrochloride],90.8 (inactive)
6,CCCC(=O)OCC[N+](C)(C)C [Butyrylcholine],92.9 (inactive)
7,CCS(=O)(=O)Nc1cccc(C(=C2CCCCC2)c2cnc[nH]2)c1,94.6 (inactive)
8,Cc1ncc(CNC(=O)N(CCCl)N=O)c(N)n1.Cl [Nimustine hydrochloride],104 (inactive)
9,O=C1C=CC(=O)C=C1 [p-Benzoquinone],93.1 (inactive)
10,COC(C(=O)C(O)C(C)O)C1Cc2cc3cc(OC4CC(OC5CC(O)C(OC)C(C)O5)C(OC(C)=O)C(C)O4)c(C)c(O)c3c(O)c2C(=O)C1OC1CC(OC2CC(OC3CC(C)(O)C(OC(C)=O)C(C)O3)C(O)C(C)O2)C(O)C(C)O1 (stereo not given) [Chromomycin A3],175 (active)
11,CCCCCN(C)CCC(O)(P(=O)([O-])O)P(=O)(O)O.[Na+],89.4 (inactive)
12,CC1(C(=O)O)C2CCC(O2)C1(C)C(=O)O (stereo not given) [Cantharidic Acid],239 (active)
13,C[N+]1(C)CCOC(O)(c2ccc(-c3ccc(C4(O)C[N+](C)(C)CCO4)cc3)cc2)C1.[Br-].[Br-] (stereo not given) [Hemicholinium-3],92 (inactive)
14,c1ccc2c(c1)[nH]c1cnccc12 [Norharmane],97.6 (inactive)
15,Nc1ncnc2c1ccn2C1OC(CO)C(O)C1O (stereo not given) [Tubericidin],118 (inactive)
16,COc1cc2c(cc1OC)C(C)NCC2 (stereo not given) [Salsolodine],88.7 (inactive)
17,COc1ccc(Cc2nccc3cc(OC)c(OC)cc23)cc1OC.Cl [Papaverine hydrochloride],102 (inactive)
18,CC(C)(C)c1o[nH]c(=O)c1CC(N)C(=O)O (stereo not given),90 (inactive)
19,COC1C(O)C(C)OC(OC2C(Oc3cccc4c(O)c5c(=O)oc6ccc(C)c7c(=O)oc(c34)c5c67)OC(C)C(O)C2O)C1O (stereo not given) [Chartreusin],100 (inactive)
